Bioassay records: PubChem BioAssay, Broad Institute
Shown is part of a subset that was picked to be rich in hits.
IDE exosite FP: insulin-degrading enzyme (human) exo-site inhibition; purified IDE, FL-6b probe fluorescence polarization; active compounds read low; 6.3% of 17,000 active; P14735; z-score at 20 µM;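 active = z-score of -3 or lower, meaning strong loss of probe binding signal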;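 also: His-tagged human IDE residues 42-1019 made in E. coli with 30 nM FL-6b probe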
Target sequence (P14735 42-1019 limits assumed): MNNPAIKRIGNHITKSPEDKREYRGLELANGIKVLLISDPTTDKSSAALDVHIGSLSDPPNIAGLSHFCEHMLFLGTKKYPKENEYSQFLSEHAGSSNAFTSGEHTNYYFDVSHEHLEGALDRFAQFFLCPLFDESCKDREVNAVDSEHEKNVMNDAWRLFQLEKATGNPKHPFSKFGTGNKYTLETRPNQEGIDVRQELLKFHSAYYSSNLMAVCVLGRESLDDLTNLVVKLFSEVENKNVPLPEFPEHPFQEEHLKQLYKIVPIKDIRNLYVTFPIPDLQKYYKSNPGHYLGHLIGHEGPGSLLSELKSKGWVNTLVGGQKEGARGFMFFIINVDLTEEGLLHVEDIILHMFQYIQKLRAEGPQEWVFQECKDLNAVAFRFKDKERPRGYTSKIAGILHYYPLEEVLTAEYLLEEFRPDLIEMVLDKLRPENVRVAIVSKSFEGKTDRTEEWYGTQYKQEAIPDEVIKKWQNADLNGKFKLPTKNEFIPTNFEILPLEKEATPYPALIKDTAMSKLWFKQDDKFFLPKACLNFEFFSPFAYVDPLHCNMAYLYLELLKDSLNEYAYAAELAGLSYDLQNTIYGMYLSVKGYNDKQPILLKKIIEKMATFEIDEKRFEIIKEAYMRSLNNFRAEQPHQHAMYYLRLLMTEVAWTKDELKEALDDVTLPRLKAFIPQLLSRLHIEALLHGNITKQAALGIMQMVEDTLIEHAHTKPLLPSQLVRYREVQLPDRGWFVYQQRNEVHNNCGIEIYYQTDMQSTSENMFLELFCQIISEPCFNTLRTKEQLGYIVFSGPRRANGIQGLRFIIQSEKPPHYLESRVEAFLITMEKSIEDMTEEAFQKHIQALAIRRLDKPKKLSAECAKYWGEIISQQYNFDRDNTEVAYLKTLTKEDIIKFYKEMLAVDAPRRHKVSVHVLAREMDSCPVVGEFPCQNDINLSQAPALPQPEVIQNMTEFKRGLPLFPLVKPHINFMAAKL
* marks the source's active call; other numbers are inactive results; ! = not active in a repeat.

SMILES	IDE exosite FP
C[C@H]1CN([C@@H](C)CO)C(=O)c2cc(NC(=O)C3CC3)ccc2O[C@H]1CN(C)S(=O)(=O)c1ccccc1	0.3
CS(=O)(=O)N1CC(=O)N2[C@H](C1)[C@@H](c1ccc(C#Cc3ccc(F)cc3)cc1)[C@@H]2CO	-0.016
N#Cc1ccc(-c2ccc(C3[C@@H]4CN(C(=O)c5ccccn5)C[C@H]3N4)cc2)cc1 (stereo partly specified)	2.8
COCC(=O)N1[C@H](CO)[C@@H](c2ccc(C3=CCCCC3)cc2)[C@@H]1C#N	0.42
COc1ccc2c3c([nH]c2c1)[C@H](CO)N(C(=O)CN(C)C)CC31CN(CC2CC2)C1	-0.52
CCS(=O)(=O)Nc1ccc2c(c1)C(=O)N(C)[C@H]1CC[C@H](CC(=O)N[C@H]3CCN(Cc4ccccc4)C3)O[C@@H]1CO2	-0.44
COc1cccc(C#Cc2ccc([C@H]3[C@H](CO)N4C(=O)CN(C(=O)Cc5cccnc5)C[C@@H]34)cc2)c1	-4.1*
CCCNC(=O)N1CC(=O)N2[C@H](C1)[C@H](c1ccc(-c3ccc(F)cc3)cc1)[C@@H]2CO	-0.28
O=C(C[C@H]1CC[C@H]2[C@@H](COC[C@H](O)CN2C(=O)Nc2ccc(F)cc2)O1)NC1CCC1	0.48
Cc1ccc(-c2ccc([C@@H]3[C@@H](CO)N4CCCCN(C(=O)c5ccncc5)C[C@H]34)cc2)cc1	2.8
COc1ccc(NC(=O)N2[C@@H]3CNC[C@H]2C3c2ccc(-c3ccccc3C)cc2)cc1 (stereo partly specified)	-4.6*
NCC[C@H]1CC[C@H](NS(=O)(=O)c2ccc(Cl)cc2)[C@H](CO)O1	3.5
O=C(C[C@H]1CC[C@H]2[C@@H](COC[C@@H](O)CN2C(=O)c2cc(Cl)cc(Cl)c2)O1)N1CCc2ccccc2C1	-0.82
CCS(=O)(=O)N1CC(=O)N2[C@@H](CO)[C@H](c3ccc(-c4ccccc4F)cc3)[C@@H]2C1	2.2
CO[C@@H]1CN(C)C(=O)c2cc(NC(=O)c3ccc(Oc4ccccc4)cc3)ccc2OC[C@H](C)NC[C@@H]1C	-8*
COc1ccc(C#Cc2ccc([C@H]3[C@H]4CN(Cc5ccncc5)CCCCN4[C@H]3CO)cc2)cc1	0.62
COc1ccccc1-c1ccc([C@@H]2[C@@H](CO)N3CCCCN(Cc4ccncc4)C[C@@H]23)cc1	-6.8*
CN(C)C(=O)c1ccc(-c2ccc([C@@H]3[C@@H](C#N)N(C(=O)Nc4ccccc4F)[C@H]3CO)cc2)cc1	2.6
COc1ccc(-c2ccc([C@@H]3[C@H]4CN(C(=O)C5CCC5)CC(=O)N4[C@H]3CO)cc2)cc1	3.1
C[C@@H]1CN([C@H](C)CO)C(=O)c2cc(-c3ccc(C#N)cc3)cnc2O[C@H]1CN(C)Cc1cccnc1	-0.4
CCCC#Cc1ccc([C@H]2[C@H](CO)N3C(=O)CN(C(=O)c4ccccn4)C[C@@H]23)cc1	1.1
CCCC#Cc1ccc([C@H]2[C@H](CO)N3CCCCN(S(C)(=O)=O)C[C@@H]23)cc1	3.4
CCCC#Cc1ccc([C@H]2[C@@H](CO)N3C(=O)CN(C(=O)c4ccccn4)C[C@H]23)cc1	3.1
OC[C@@H]1[C@@H](c2ccccc2)C2(CN(CC3CC3)C2)N1Cc1ccc(F)cc1	0.32
OC[C@@H]1[C@H](c2ccc(-c3ccc(F)cc3)cc2)[C@H]2CN(Cc3cccnc3)CCCCN12	1.2
SMILES	IDE exosite FP
O=C(Nc1ccccc1F)N1CC(=O)N2[C@H](CO)[C@H](c3ccc(-c4ccc(F)cc4)cc3)[C@@H]2C1	0.49
COc1cccc(CN2C[C@@H]3N[C@H](C2)C3c2ccc(-c3ccccc3OC)cc2)c1 (stereo partly specified)	-8.6*!
COCCNC(=O)C[C@H]1C[C@H]2c3cc(NC(=O)CN(C)C)ccc3O[C@H]2[C@@H](CO)O1	-1.1
O=C(C1CCOCC1)N1CC(=O)N2[C@@H](CO)[C@H](c3ccc(/C=C/c4ccccc4)cc3)[C@@H]2C1	-4.5*
COc1ccc(-c2ccc([C@H]3[C@@H](C#N)N(C(=O)NC(C)C)[C@@H]3CO)cc2)cc1	-1.3
CN1C(=O)c2cc(NC(=O)Nc3ccc(Cl)cc3)ccc2OC[C@@H]2O[C@@H](CC(=O)NCCN3CCCCC3)CC[C@H]21	0.98
COc1ccccc1-c1ccc([C@H]2[C@@H](CO)N(C(=O)C3CCCCC3)[C@H]2C#N)cc1	-3.3*
CS(=O)(=O)N1CCCCN2[C@H](CO)[C@@H](c3ccc(C#Cc4ccccn4)cc3)[C@H]2C1	-1.8
Cc1ccccc1-c1ccc([C@@H]2[C@H](CO)N3CCCCN(C(=O)Nc4ccc(F)cc4)C[C@@H]23)cc1	-11*
COc1cccc(-c2ccc([C@@H]3[C@H]4CN(Cc5cncnc5)CCCCN4[C@H]3CO)cc2)c1	-3.9*
CCC(=O)N1CCCCN2[C@H](CO)[C@H](c3ccc(-c4ccc(F)cc4)cc3)[C@H]2C1	3.3
O=C(C1CCOCC1)N1CC(=O)N2[C@H](C1)[C@@H](c1ccc(/C=C/c3ccccc3)cc1)[C@@H]2CO	-7.6*
COc1ccc(S(=O)(=O)Nc2cccc3c2O[C@@H](CN(C)CC2CCCCC2)[C@H](C)CN([C@H](C)CO)C3=O)cc1	1.5
CN1C(=O)c2cc(NC(=O)Nc3ccc(Cl)cc3)ccc2OC[C@H]2O[C@@H](CC(=O)NCCN3CCCCC3)CC[C@H]21	0.06
